# In PubChem BioAssay AID1259240 (Keith Lab, Institute of Cancer Science, University of …, 2017):
# Unmarked numbers belong to inactive results. Active and inactive are the calls of the source. Rule as the data show it: active = fold change mostly below about -2 (no sharp cut-off); inactive = mostly above about -1.8.
# Test: modulation of TERT promoter-driven luciferase – cell-based, luciferase reporter, human, primary screen (AID 1259240)
# Conditions: A2780 TERT promoter luciferase reporter, 16 h; at 20 µM, fold versus average of vehicle-only wells
SMILES,fold change,outcome
COc1ccc2nc(C)c(C(=O)OCCN(C)C)cc2c1,1.5,
CCCCC1=NN(C(=O)C(=O)Nc2ccc(Br)cc2)C(O)(C(F)(F)F)C1 (centres undefined),1.01,
CCNc1nc(NCC)nc(OCCNS(=O)(=O)c2ccccc2)n1,-1.79,
COc1ccc2cc3c(N)nn(C(=O)Cn4nc([N+](=O)[O-])c(Br)c4C)c3nc2c1,-1.45,
CCOC(=O)c1[nH]c2ccc(F)cc2c1N,-1.48,
CN1C(=O)/C(=C/c2cn(CC(=O)N3CCCc4ccccc43)c3ccccc23)c2ccccc21,1.47,
COC(=O)CSc1nnc2c3c4c(sc3nc(C)n12)CCCC4,-1.45,
COc1cc(-c2nc3s/c(=C\c4ccccc4Br)c(=O)n3n2)cc(OC)c1OC,1.02,
N=C1C(c2nc3ccccc3c(=O)[nH]2)=C(O)CN1c1ccc(Cl)c(Cl)c1,,active
Cc1c(C(=O)N2CCOCC2)sc2nc3n(c(=O)c12)N=C(c1ccc(Cl)cc1)CS3,1.21,
Cn1c(C(=O)NCCN2CCOCC2)cc2c(=O)[nH]c3ccccc3c21,1.17,
CCCCCNC(=O)c1ccc(NC2=NC3CS(=O)(=O)CC3S2)cc1 (centres undefined),1.22,
COc1ccc(Cl)cc1N1CC(O)=C(c2nc3ccccc3c(=O)[nH]2)C1=N,,inactive
COc1ccc(C2=NN3C(C2)c2cc(Cl)ccc2OC3c2cccnc2)cc1 (centres undefined),1.37,
Cc1ccc2nc(Cl)c3nncn3c2c1,1.44,
CCCn1c(OC)nc2c1c(=O)n(C)c(=O)n2C,-1.58,
Fc1ccc(-c2nnc3ccc(N4CCOCC4)nn23)cc1,1.05,
Cc1cc(NC(=O)CSc2nnc(Cc3cc(=O)[nH]c(=O)[nH]3)n2-c2ccc(Cl)cc2)no1,-1.22,
CC(CCc1ccco1)NC(=O)Cn1ncc2c1-c1ccccc1OC2 (centres undefined),1.12,
CC(C)C(NS(=O)(=O)c1ccc2c(c1)oc(=O)n2C)C(=O)Nc1ccc(F)c(F)c1 (centres undefined),-1.83,

SMILES,fold change,outcome
CN1CCN(CCCNC(=O)Cn2ncc3c4ccccc4n(C)c3c2=O)CC1,-1.07,
CCc1nc(N)c(C#N)c(-c2cccnc2)c1C,-2.52 (active),
COc1ccc2cc3c(N)nn(C(=O)CSc4ccncc4)c3nc2c1,-1.05,
Cc1ccc(Cn2ccc(NC(=O)c3noc(C(C)C)c3[N+](=O)[O-])n2)cc1,-2.42 (active),
CN(CC(=O)NCc1ccco1)S(=O)(=O)c1ccc2c(c1)CCC(=O)N2,-1.35,
Cc1noc(C(=O)NC(C)C)c1Cl,1.11,
Brc1cccc(-c2nc3cnccn3c2NC2CCCCC2)c1,-1.11,
COc1ccc(NC(=O)CSc2nc(-c3ccco3)cc(C(F)(F)F)n2)c(OC)c1,-1.96,
O=C(NCCc1c[nH]c2ccccc12)C1CCN(c2ccc(N3CCOCC3)nn2)CC1,-1.29,
CC(C)CCNC(=O)Cn1c(=O)oc2cc(S(=O)(=O)N3CCc4ccccc43)ccc21,1.17,
CC(C)(C)c1ccc(OCc2nc(-c3ccncc3)no2)c(Br)c1,-1.23,
COc1cc(/C=C2\SC(N3CCN(C)CC3)=NC2=O)cc(OC)c1OC,-1.05,
Cc1noc(C(=O)Nc2cccnc2Cl)c1Cl,1.48,
O=C(O)c1ccc(CNc2c(N3CCOCC3)c(=O)c2=O)cc1,1.05,
N#Cc1ccccc1Cn1c(=O)n(-c2ccc(CC(=O)NCc3ccco3)cc2)c(=O)c2sccc21,-1.2,
CSc1ccccc1NC(=O)c1onc(C)c1Cl,1.5,
Cc1ccc(-c2cc(C(F)F)n3ncc(C(=O)Nc4cccnc4Cl)c3n2)cc1,-1.66,
O=C(Nc1ccc2nc3n(c(=O)c2c1)CCCCC3)C(=O)NC1CCCCC1,-1.44,
N#Cc1ccc(Cn2c(=O)n(Cc3ccccc3Cl)c(=O)c3cccnc32)cc1,-1.11,
